High-throughput results from PubChem.
JMJD2C inh = human JMJD2C demethylase inhibition | GST-JMJD2C(1-420) H3K9me3 demethylation, DELFIA europium | inhibition, % at 2.35 µM | actives 0.069% (n = 330,000);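 active = more than half of a compound's replicate wells show inhibition beyond 50%, single wells judged on their own value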;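 also: signal counts dimethyl H3K9 product captured on neutravidin plate; 0% = median of DMSO wells and 100% = 0.3 times that DMSO median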
DSG3 Ab inh = inhibitors of pemphigus antibody binding to human desmoglein-3; P32926; DSG3-coupled beads, scFv-anti-DSG3-GFP binding, flow cytometry; hits give low values; binding (percent of control), % at 10 µM; actives 0.48% (n = 310,000); AID 588358;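 active = binding more than 3 SD below its plate's average and above zero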;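 also: hits lower antibody fragment binding to DSG3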
GRK2 inh = human GRK2 inhibition via aptamer displacement | P25098 | bead flow cytometry, FAM-aptamer displacement from GRK2 | inhibition of aptamer binding, % at 10 µM | actives 0.59% (n = 330,000) | AID 488847;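 active = inhibition of aptamer binding above 40%, roughly 3 SD of noise, on plates passing a quality check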;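 also: median bead fluorescence of bound FAM aptamer so fluorescent compounds give negative values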
VLA-4 inh = inhibition in a human VLA-4 binding assay | P13612 | VLA-4 expressing cells, ligand binding flow cytometry | inhibition, % (about 7 µM as worked out from the volumes in the protocol) | actives 0.2% (n = 330,000); in the data active = inhibition above about 50%
PREPL inhibitor = inhibitors of human prolyl oligopeptidase-like enzyme PREPL; Q4J6C6; recombinant PREPL, fluorescence polarization activity-based probe; inhibition, % at 5.96 µM; actives 0.68% (n = 320,000); in the data active = inhibition above about 43%;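 also: 0% = enzyme with DMSO and 100% = wells lacking enzyme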
GRK2 inh confirm = confirmation of human GRK2 inhibitors displacing RNA aptamer | shares compounds with GRK2 inh | actives 4% (n = 2,000) | AID 504451 | bead-bound GRK2, FAM-aptamer displacement, flow cytometry | aptamer displacement, % at 10 µM;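 active = aptamer displacement above 40%, near three times the noise of non-fluorescent compounds, on plates passing quality checks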;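 also: negative values mostly reflect intrinsic compound fluorescence rather than true enhancement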
Aptamer quench SP = quenches fluorescent RNA aptamer, GRK2 hit artifact | shares compounds with GRK2 inh | Carboxyfluorescein RNA aptamer on beads, flow cytometry quenching; hits give low values | fluorescence response (% of DMSO), % at 10 µM | 2,000 tested, under 10 active | AID 504580;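 active = compounds that quench the bead-bound fluorescent RNA probe, cutting fluorescence to under half of the solvent control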;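 also: counterscreen run without GRK2 so only probe quenching by compound is measured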
Active calls of the source: *; · = not tested or not shown. Most compounds without a hit are left out; they make up all but 1.6% or so of the library.

SMILES | JMJD2C inh | DSG3 Ab inh | GRK2 inh | VLA-4 inh | PREPL inhibitor | GRK2 inh confirm | Aptamer quench SP
COc1ccccc1OCCC(=O)Nc1cccc(S(=O)(=O)N2CCOCC2)c1 | · | 104 | 97* | 3 | 2 | 0 | 101
O=c1[nH]c(=O)c2[nH]c(=S)n(-c3ccccc3)c2[nH]1 | · | 114 | · | · | · | · | ·
CCC(C)Oc1nc2ccccc2nc1NS(=O)(=O)c1ccccc1 (stereo not drawn) | 1 | 106 | 82* | 12 | 11 | 0 | 101
Cc1cccc(NC(=O)c2cc[n+]([O-])cc2)c1C | -14 | · | 0 | 1 | 7 | · | ·
N#CCSc1nnc(COc2ccc3ccccc3c2)o1 | 14 | 106 | 2 | 5 | 2 | · | ·
CSc1ncccc1C(=O)OCc1cccc([N+](=O)[O-])c1 | -3 | 113 | 10 | -5 | 7 | · | ·
CN(C(=O)COC(=O)c1cccnc1Nc1ccccc1F)C1CCS(=O)(=O)C1 (stereo not drawn) | 5 | 105 | 1 | 8 | -5 | · | ·
O=C1NC(=O)c2cc(NC(=O)C3CCCCC3)ccc21 | 7 | 87 | 100* | -2 | -1 | -9 | 99
O=C(N/N=C/c1cccc(F)c1)c1c(O)c2ccccc2[nH]c1=O | -9 | 99 | 70* | 29 | 5 | 4 | 94
CC1=C(C(=O)OCc2ccccc2)C(c2cccc(F)c2)NC(=O)N1 (stereo not drawn) | 1 | 106 | 51* | 4 | 0 | 5 | 82
CCOc1cc(/C=C2\N=C(SCC)SC2=O)cc([N+](=O)[O-])c1OC(C)=O | 7 | 98 | 2 | 20 | 4 | · | ·
NC(=O)c1ccccc1N/C=C/C(=O)c1ccco1 | 2 | 96 | 3 | 19 | 8 | · | ·
O=C(O)CC(CC(=O)Nc1nncs1)c1ccccc1 (stereo not drawn) | 35 | 99 | 49* | 8 | -7 | 0 | 100
CCOC(=O)c1cnc2ccc(C(=O)OC)cc2c1Nc1ccc(C(=O)O)cc1 | 0 | 103 | 0 | -1 | -3 | · | ·
CN1C(=O)C(C)(C)c2cc(S(=O)(=O)N3CCCC(C(=O)NCc4ccccc4Cl)C3)ccc21 (stereo not drawn) | -10 | 100 | 0 | -18 | 14 | 2 | 101
Cc1ccc(NC(=O)c2cccc(S(=O)(=O)N3CCN(c4ccccc4)CC3)c2)nc1 | -15 | 101 | 100* | -3 | -7 | -2 | 100
Cc1ccc(S(=O)(=O)N2CCC(C(=O)NC3CC(C)(C)NC(C)(C)C3)CC2)cc1C | 9 | 123 | 0 | -7 | 13 | · | ·
CCCC[n+]1c(C)sc2ccc(C)cc21 | -1 | 98 | 9 | 5 | 6 | · | ·
O=C(NCc1cccnc1)c1ccc(COc2ccc(Cl)cc2Cl)o1 | -1 | 103 | 2 | -5 | -30 | · | ·
CCOC(=O)/C=C1\SCC(=O)N1CC(=O)NCc1ccc(OC)c(OC)c1 | 29 | 104 | 95* | 4 | 5 | 1 | 98
O=C(NC(CC1CCCCC1)C(=O)O)c1ccccc1 (stereo not drawn) | -2 | 106 | 99* | 3 | 13 | 6 | 102
O=C(NCc1ccccc1)c1ccc2c(c1)C(=O)N(Cc1cccnc1)C2=O | 0 | 106 | 1 | 3 | · | · | ·
C=CC#CC1(O)CC(C)N(C)CC1C (stereo not drawn) | -10 | 100 | 0 | 27 | 21 | · | ·
CCn1c(=O)c2cc(C(=O)NCCC(C)C)sc2c2ccccc21 | -17 | 99 | 51* | 6 | 18 | · | 95
COc1ccccc1CNC(=O)c1cccc(S(=O)(=O)N2CCN(c3ccc(F)cc3)CC2)c1 | 1 | · | 1 | 14 | -62 | -2 | 101
Cc1cc(C)n(-c2nc3c(c(=O)[nH]c(=O)n3C)n2CC(O)COc2ccc(Cl)cc2Cl)n1 (stereo not drawn) | -7 | · | 72* | 13 | -12 | 3 | 96
Cc1ccsc1C(=O)N(C)C1CCS(=O)(=O)C1 (stereo not drawn) | 3 | 101 | 0 | 4 | 2 | · | ·
O=C(C1=C[C@H](c2ccc(C(F)(F)F)cc2)C[C@H](OCc2ccc(CO)cc2)O1)N1CCOCC1 | 1 | 110 | 0 | 12 | 29 | · | ·
